Common to all, as to assay: NCI-60 one-dose screen, 48 h (100 = growth as untreated, 0 = no growth, -100 = all killed)
Common to all, as to conditions: 10 µM unless noted

The subject of test [1] is SK-MEL-2 melanoma.
The test system of test [2] is EKVX NSCLC.
Test [3] concerns SN12C renal.
In test [4] the test system is UO-31 renal.
For test [5], the system named is TK-10 renal.
The subject of test [6] is ACHN renal.
The subject of test [7] is CAKI-1 renal.
Test [8] has as its system A498 renal.
Test [9] deals with CCRF-CEM leukemia.
In test [10] the test system is MOLT-4 leukemia.

Experimental findings from PubChem BioAssay (NCI) are described below.

Molecules are shown by their SMILES. This is part of a sample that, as a whole, favours compounds with a hit. Of some 83,000 tested, about 20% had one in any assay.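 Assay: single dose, 48 h. Readout: percent growth (0 = no net growth; negative = cell death). Active: <10.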 Unmarked numbers belong to inactive results. Active and inactive are the calls of the source.

As to `Cc1cc(C#Cc2ccc(C(C)(C)C)cc2)ccc1-n1c(/C=C/c2c(Cl)cccc2Cl)nc2ccccc2c1=O`, the growth was 120% in [1]; 89.9% in test [2]; 104% in [3]; 77.2% in [4]; 99.1% in test [5]; 96.2% in test [6]. Also, the growth in test [7] was 83.9%; in test [8] it was 104%; in test [9], 95.9%; in test [10], 86.9%.
Turning to `CC(=O)CC(c1ccc([N+](=O)[O-])cc1)c1c(O)c2ccccc2oc1=O` (stereo not given), the growth in [1] was 97%; in test [2] it was 108%; in [3] it was 92.2%; in test [4] it was 76.7%; in test [5], 105%; in test [6], 98.1%. The growth in test [7] was 94.1%; in test [8], 70.3%; in [10], 100%.
For `S=C(Nc1ccc(Cl)cc1)Nc1ccc(Cl)cc1` (tested in a mixture with another compound), the growth in test [1] is -32.7% (active); in test [2], -4.98% (active); in test [3], 11.1%; in [4], -5.47% (active); in test [5] it was 1.45% (active); in test [6], 3.54% (active). Further, the values for the growth in test [7], in test [8] and in [10] were -20.3% (active), -8.63% (active) and 15.3%, respectively.
`CS(=O)(=O)c1ccc(Cl)c([N+](=O)[O-])c1`: the growth in test [1] was 99.8%; in test [2], 104%; in test [3] it was 107%; in test [4], 5.92% (active); in [5], 108%; in [6], 108%. The growth in test [7] is -88.3% (active); in test [8], 106%; in test [10], 53.2%.
Take `O=C(O)C(CCc1ccccc1)NCc1ccccc1` (stereo not given): the growth in [1] is 94.9%; in test [2], 102%; in test [3], 93%; in test [4], 77.8%; in test [5], 91%; in [6] it was 95.8%. Also, the values for the growth in [7], in [8] and in test [10] were 100%, 86.2% and 108%, respectively.
On to `CCCCCCCCCCCCCCCC1=NCCN1`, for which the growth in [1] was 96%; in [2], 85.2%; in [3] it was -51.6% (active); in test [4], 64.5%; in [5], 102%; in test [6] it was 71.2%. Besides, the growth was 81.3% in test [7], 65.5% in test [8] and -27.3% (active) in test [10].
Turning to `COc1ccc2c(c1)N(Cc1ccc(Cl)cc1)CCC2N1CCCC1=O` (stereo not given), the growth in test [1] is 64.4%; in [2] it was 36.9%; in test [3], 39.2%; in test [4] it was 8.64% (active); in test [5] it was 55.3%; in [6], 53.3%. For the same compound, the growth in test [7] was 40.8%; in [8], -7.14% (active); in test [10], 34.5%.
Take `C=C1C(=O)O[C@H]2[C@H]1CC/C(COC(=O)NCc1ccc(Cn3c(=O)sn(CCCl)c3=O)cc1)=C\CC[C@@]1(C)O[C@@H]21`: the growth in [1] was 68.8%; in test [2], 83.6%; in test [3], 82.6%; in test [4] it was 79.3%; in [5], 11.4%; in [6], 70.3%. Further, the growth in [7] was 48.3%; in test [8], 98.4%; in test [9], -3.67% (active); in test [10], -18.8% (active).
As for `COc1cc(Cl)cc(-c2nn(C(=O)NCCN3CCOCC3)cc2-c2ccncc2)c1`, the growth is 78.3% in test [1]; 93.4% in test [2]; 75.3% in test [3]; 56.9% in test [4]; 78% in test [5]; 65.6% in [6]. The growth was 73.3% in [7], 65.7% in test [8] and 74.2% in test [10].
With `O=C(O)CSc1ccc(NCc2oc(CO)cc(=O)c2O)cc1`, the growth was 119% in test [1]; 106% in test [2]; 98.2% in test [3]; 80% in [4]; 111% in test [5]; 97.3% in test [6]. For the same compound, the growth in [7] was 98.4%; in test [8], 106%; in [10], 88.3%.
On to `C(=Nc1ccc(-c2ccc(N=Cc3ccccc3)cc2)cc1)c1ccccc1`, for which the growth in test [1] was 109%; in test [2] it was 105%; in test [3], 93.3%; in test [4], 66.6%; in test [5], 110%; in [6], 101%. Further, the growth is 94.3% in [7], 97.9% in test [8], 88.3% in test [9] and 83% in [10].
With `CC(C)[C@@H]1C=C2CC[C@H]3[C@](C)(CN)CCC[C@]3(C)[C@H]2CC1`, the growth in [1] was 81.7%; in test [2], 65.6%; in test [3] it was 93%; in test [4], 68.3%; in test [5] it was 90.8%; in test [6] it was 80.5%. Further, the growth was 78.7% in test [7], 66.6% in test [8], 71% in test [9] and 49.4% in [10].
For the compound `CC(C)C/C=C/C=C/C(=O)N[C@@H](CC(N)=O)C(=O)N[C@@H]1C(=O)N[C@H](c2ccc(O)cc2)C(=O)N[C@H](CCCN)C(=O)N[C@H]([C@@H](C)O)C(=O)N[C@H](c2ccc(O)cc2)C(=O)N[C@H](c2ccc(O)cc2)C(=O)N[C@H]([C@H](C)O)C(=O)N[C@H](Cc2ccccc2)C(=O)N[C@H](CCCN)C(=O)N[C@H](c2ccc(O[C@H]3O[C@@H](CO)[C@@H](O)[C@@H](O)[C@H]3O[C@@H]3O[C@H](CO)[C@H](O)[C@H](O)[C@@H]3O)cc2)C(=O)N[C@H]([C@H](C)O)C(=O)N[C@H](c2ccc(O)cc2)C(=O)NCC(=O)N[C@H](CC(C)C)C(=O)N[C@H](C)C(=O)N[C@H](c2ccc(O)c(Cl)c2)C(=O)O[C@@H]1C(N)=O`, the growth is 88.2% in [1]; 92.7% in test [2]; 94.5% in [3]; 118% in test [4]; 74.5% in [5]; 111% in test [6]. Also, the growth in test [7] was 97.1%; in test [8] it was 199%; in test [10], 38.8%.
Turning to `CS(=O)(=O)c1ccc(C(=O)Nc2ccc(Cl)c(-c3ccccn3)c2)c(Cl)c1`, the growth in test [1] was -6.37% (active); in [2], 23.5%; in [3], 28.2%; in [4] it was 24.6%; in test [5], 11.9%; in test [6], 27.9%. For the same compound, the growth was -17.6% (active) in test [7], 6.2% (active) in test [8] and 11.5% in [10].
